Laboratory results as given in PubChem BioAssay AID463173 (ICCB-Longwood Screening Facility, Harvard Medical School, 2010).
The campaign covered roughly 52,000 compounds. About 4,300 (8.3%) were called active. Rule as the data show it: active = survival mostly below about 52% (no sharp cut-off); inactive = mostly above about 56%. Shown is part of a subset that was picked to be rich in actives.

These molecules were tested on DeltatarO mutant (assay: growth inhibition of S. aureus wild type versus tarO mutant, primary screen, teichoic acid synthesis inhibitors, RN4220, OD600 (AID 463173)). Conditions: OD600, 18 h, active compounds read low, screened at 18.75 µg/mL (by protocol).
In the case of `Cc1cccc(Cn2c(=O)n(-c3cc(C)cc(C)c3)c(=O)c3oc4ccccc4c32)c1`, the survival is reported as 71% (inactive). For `CCCCc1ccc(C(=O)N/C(=C\c2ccc(C)cc2)C(=O)NC2CCCCC2)cc1`, the survival was 66% (inactive). With `CCOc1ccc(N(CC)C(=O)c2cc3c(s2)-c2ccc(Cl)cc2SC3)cc1` the survival was 81% (inactive). For `CCSc1nc2c([nH]c3ccccc32)c(=O)n1-c1cccc(OC)c1`, the survival was 94% (inactive). `O=C(COc1ccc(Cl)cc1Cl)Nc1ccc(C(=O)OC2CCCCC2)cc1` was tested, and the survival was 57% (inactive). For `Cc1ccc(S(=O)(=O)N(Cc2nc(-c3cccc(C)c3)no2)C2CCCCC2)cc1`, the survival was 46% (active). `CCS(=O)(=O)c1cccc(C(=O)N2CCN(c3nc4c(C)ccc(Cl)c4s3)CC2)c1` was tested, and the survival was 78% (inactive). With `COc1nc(-c2ccc(C)cc2)ccc1-c1noc(-c2ccccc2Br)n1` the survival was 19% (active). For `CCc1ccc(CNC(=O)CCn2nc(C)c3c(C)n(-c4ccccc4)nc3c2=O)cc1`, the survival was 55% (inactive). For `CCOC(=O)c1c(C)[nH]c(C)c1S(=O)(=O)NCC(=O)Nc1cccc(SC)c1`, the survival was 66% (inactive). With `COc1cc2nc(NCC(C)c3ccccc3)n3nc(-c4ccccc4)nc3c2cc1OC` (centres undefined) the survival was 61% (inactive). With `CCC(C)NC(=O)CSc1c2c(nc3cc(Cl)ccc13)CCCC2` (centres undefined) the survival was 82% (inactive). For `NC(=O)CN1CCN(Cc2ccc3c(c2)OCO3)CC1`, the survival was 76% (inactive). For `Cc1cc(-c2nc3ncccc3o2)ccc1NC(=O)c1ccc(Br)cc1`, the survival was 174% (inactive). With `O=S1(=O)c2ccccc2N(Cc2ccccc2)c2ccccc21` the survival was 69% (inactive). With `Cc1cc(C)n(-c2nc(C)c(C)c(=O)n2CC(=O)Nc2ccc([N+](=O)[O-])cc2)n1` the survival was 77% (inactive). With `COc1cccc(Nc2nnc(-c3cc4ccc(O)cc4oc3=O)s2)c1` the survival was 85% (inactive). In the case of `COc1ccc(C)cc1NC(=O)NCc1ccc2c(c1)CCN2C(=O)c1ccccc1`, the survival is reported as 105% (inactive). With `COc1cccc(OC(=O)CSc2nnc(-c3ccc4c(c3)OCO4)o2)c1` the survival was 59% (inactive). With `COc1ccc(-c2nc(CSCC(=O)N3CCN(c4cc(Cl)ccc4C)CC3)c(C)o2)cc1` the survival was -4% (active). For `CCN1CCN(C(=O)c2cnn(-c3ccc(F)cc3F)c2C2CCN(C(=O)OC(C)(C)C)CC2)CC1`, the survival was 86% (inactive). In the case of `CCCc1nc2sc3c(N4CCCCC4)ncnc3c2c2c1CCCC2`, the survival is reported as 12% (active). `CCN(CCCNC(=O)c1cc2cc3ccc(OC)cc3nc2s1)c1ccccc1` was tested, and the survival was 97% (inactive). For `CCOC(=O)c1nnn(C(CC)C(=O)Nc2ccc(F)cc2)c1C(=O)OCC` (centres undefined), the survival was 119% (inactive).
